# Assay outcomes as filed in PubChem.
# An excerpt weighted towards active compounds, which were near 6.8% of everything screened.
# Cy5 interf NS3h – Cy5 fluorescence quenchers or enhancers, artefact control for HCV NS3 helicase inhibitor project, biochemical, ChemBridge library, Cy5 readout. Cy5-dT15 DNA with NS3h, fluorescence interference; actives lie on both sides; signal over control mean, under 1 quenches. fluorescence interference ratio at 100 µM. hit rate 6% among 16,000. AID 720488, 2013;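 active means compound fluorescence over control fluorescence at most 0.8, a quencher, or at least a set upper limit, an enhancer; inactive means ratio between 0.8 and the set upper limit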
# NS3h inh CB – HCV NS3 helicase inhibitors, primary screen, biochemical, fluorescence polarization, ChemBridge library. inhibition, % at 100 µM. hit rate 1.6% among 16,000. Hepatitis C virus NS3 helicase. NS3h Cy5-dT15 DNA binding. AID 687043, 2013;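 active means inhibition above the average over every tested compound plus 3 SD, cut at about 40% in these data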
# Numbers stand for hits; - = inactive.
SMILES,Cy5 interf NS3h,NS3h inh CB
COc1cccc(/C=C2/C(=O)ON=C2c2ccccc2)c1OC,-,-
CN1CCN(c2ccc(/C=C3\NC(=S)NC3=O)cc2[N+](=O)[O-])CC1,0.61,-
Nc1ccc(NC(=O)c2ccc(Cl)cc2Cl)c(Cl)c1,0.63,-
CCOC(=O)COc1ccc(/C=C2\C(=O)NN(c3ccc(Cl)c(Cl)c3)C2=O)cc1OC,0.8,-
CC(C)OC(=O)c1cc2nc(-c3cccs3)cc(C(F)(F)F)n2n1,0.661,-
O=C(NC(NC(=S)Nc1cccc(O)c1)C(Cl)(Cl)Cl)c1cccc([N+](=O)[O-])c1 (stereo unspecified),-,-
CCOC(=O)c1cccc(NC(=O)c2ccco2)c1,0.683,-
Cc1cccc(OC(=O)C#Cc2ccccc2)c1,-,-
O=[N+]([O-])c1ccc(-c2cc(-c3ccc(I)cc3)n[nH]2)cc1,1.2,-
COc1ccc(/C=c2\sc3nnc(-c4ccccc4)n3c2=O)c(OC)c1,-,-
COc1ccc(OCC(=O)Nc2ccc(I)cc2Cl)cc1,-,-
Cc1ccc2nc3nc(C)cc(C)c3c(N)c2c1,0.71,-
CCOc1ccc(/C=C2\C(=O)NC(=O)N(c3cccc(Cl)c3)C2=O)cc1Cl,-,-
CC(C)c1ccc(NC(=O)CC2SC(N)=NC2=O)cc1 (stereo unspecified),-,-
O=C(Nc1ccc(NC(=O)c2ccc(Cl)cc2Cl)cc1)c1ccc(Cl)c(Cl)c1,-,-
Cc1ccc(CN2CCN(N=Cc3ccccc3[N+](=O)[O-])CC2)c(C)c1,-,-
CCS(=O)(=O)C(=CNc1ccccc1)S(=O)(=O)CC,-,-
O=c1[nH]c(=O)n(-c2cccc(Br)c2)c(O)c1C=C1C=Nc2ccccc21,-,-
COC(=O)CCN1C(=O)/C(=C/c2ccc(OCc3ccc(Cl)cc3)c(OC)c2)SC1=S,-,-
CC(=O)c1ccc(NC(=O)C2CC(=O)N(c3cc(C)ccc3C)C2)cc1 (stereo unspecified),-,-
O=C(Nc1ccc(-c2nc3ccccc3o2)cc1)c1ccc(NC(=O)c2cc3ccccc3o2)cc1,-,-
CCC(=O)Nc1ccc(C(=O)Nc2c[nH]c(=O)[nH]c2=O)cc1,-,-
CC(=O)Nc1ccc(S(=O)(=O)N2CCC(Cc3ccccc3)CC2)cc1,-,-
O=C(Nc1ccc(NC(=O)c2ccc3ccccc3c2)cc1)c1ccccc1,-,-
Cc1ccc(CNC(=O)C(=O)N2CCCC2)cc1,1.27,-
SMILES,Cy5 interf NS3h,NS3h inh CB
O=C(Nc1cccc(F)c1)[C@H]1CC=CC[C@H]1C(=O)O,-,-
COc1cc(CC(=O)O)c([N+](=O)[O-])cc1OC,0.653,-
O=C(NCc1ccco1)c1ccc(Cl)c([N+](=O)[O-])c1,-,-
O=C1c2cccc3cccc(c23)C(=O)N1/N=C\c1ccc(Cl)cc1,-,-
C/C(=N\N=C1\NC(=O)C(C)S1)c1ccc(Cl)cc1 (stereo unspecified),-,-
O=C(OCc1ccccc1)Sc1nnc(-c2ccc(Br)cc2)o1,0.781,-
CCn1c2ccccc2c2cc(/C=N\NC(=O)c3cccc([N+](=O)[O-])c3)ccc21,-,-
CC(=O)N(C)N1c2ccccc2CCc2ccccc21,-,-
COc1cc(NC(=O)c2nn3c(c2Br)NC(c2cccs2)CC3C(F)(F)F)c(OC)cc1Cl (stereo unspecified),-,-
CC(C)(C)NC(=O)CC12CC3CC(C1)CC(CC(=O)NC(C)(C)C)(C3)C2,-,-
C=CCN1C(=O)/C(=C\c2cc(Br)c(OCc3ccc(F)cc3)c(OC)c2)SC1=S,-,-
COC(=O)c1ccccc1-c1ccc(/C=C2\C(=O)NN(c3ccccc3)C2=O)o1,-,-
COC(=O)c1ccc(C(=O)OC)c(NC(=O)c2c(OC)cccc2OC)c1,-,-
CCOc1cccc(-c2nc3cc(C)ccc3o2)c1,-,-
O=C(NCc1ccc(F)cc1)c1ccccc1I,-,-
COc1ccc(N2C(=O)C=C(Nc3ccccc3)C2=O)cc1,-,-
COc1ccc(NC(=O)COc2ccc3ccccc3c2)c([N+](=O)[O-])c1,-,-
COc1ccc(Cl)cc1N(CC(=O)NCC(C)C)S(=O)(=O)c1ccc(C)c([N+](=O)[O-])c1,0.71,-
COc1ccc(C(=O)Nc2ccccc2)cc1NC(=O)c1cccc(F)c1,-,-
CCOC(=O)C1=C(C)NC(C)=C(C(=O)OC)C1c1cc(Cl)cc(Cl)c1OC (stereo unspecified),0.787,-
COCCN1C(=O)/C(=C/c2ccccc2F)SC1=S,-,-
COc1ccc(OC)c(C(=O)c2c(C)oc3ccc(O)cc23)c1,-,-
C=CCN1C(=O)/C(=C\c2ccc(OC(=O)c3cccc(Br)c3)cc2)SC1=S,0.75,-
COc1ccc(/C=C(\C#N)c2nn(-c3ccccc3)c(N)c2C#N)cc1[N+](=O)[O-],0.79,-
O=C1/C(=C\c2ccc(-c3ccccc3Cl)o2)SC(=S)N1Cc1ccccc1,-,-
SMILES,Cy5 interf NS3h,NS3h inh CB
Nc1nnc(SCC(=O)Nc2ccccc2[N+](=O)[O-])s1,-,-
CCN(CC)c1ccc(C(=O)Nc2nccs2)cc1,-,-
O=C(NCC1CCCO1)/C(=C/c1cccc(Oc2ccccc2)c1)NC(=O)c1ccccc1 (stereo unspecified),-,-
CC1(C)CC(=O)c2c(oc3ccc(NS(=O)(=O)c4ccc5c6c(cccc46)C(=O)N5)cc23)C1,-,-
CCOC(=O)c1c(C)oc2c(Br)cc(NS(=O)(=O)c3ccccc3)cc12,-,-
O=Cc1ccc(OC(=O)c2ccccc2I)cc1,0.7,-
CCOc1ccc(NC(=O)/C=C/c2ccccc2)cc1,-,-
Cc1ccc(N2C(=O)NC(=O)/C(=C\c3ccc(OCc4cccc(C(=O)O)c4)cc3)C2=O)cc1,-,51.7
O=C1N=c2ccccc2=C1c1sc(=S)n(-c2ccc(C(=O)O)cc2)c1O,1.2,-
CCc1ccc(N2C(=O)/C(=C/c3ccc(O)c(Cl)c3)C(=O)NC2=S)cc1,-,-
O=C(O)CCCCCN1C(=O)C(=O)C(=C(O)c2ccc(F)cc2)C1c1ccc(Cl)cc1 (stereo unspecified),-,-
CC(NC(c1ccccc1)(c1ccccc1)c1ccccc1)C(=O)O (stereo unspecified),0.615,-
O=C(COc1ccc(Cl)cc1)Nc1ccc(I)cc1Cl,1.23,-
O=C(/C=C/c1ccco1)Nc1ccc(Br)cn1,-,-
COc1ccc(N2C(=O)CC(Cc3ccc(Cl)cc3)C2=O)cc1 (stereo unspecified),0.69,-
C=CCOC(=O)C1=C(C)NC(C)=C(C(=O)OCC=C)C1c1ccc(OC)c(OC)c1,0.8,-
CCOc1cc(/C=C2\C=C(c3ccc(Br)cc3)OC2=O)ccc1OC(C)=O,-,-
COCCNC(=O)c1cc2n(n1)C(C(F)(F)F)CC(c1ccc(F)cc1)N2 (stereo unspecified),-,-
Cc1ccccc1/C=N\N1CCN(Cc2ccccc2Cl)CC1,-,-
O=C(Nc1cccc(Br)c1)c1ccccc1,-,-
CCOc1ccc2nc(SCC(=O)Nc3cccc(C)c3)sc2c1,0.614,-
Cc1ccc(C(=O)NC(NC(=S)Nc2cc(C)ccc2C)C(Cl)(Cl)Cl)cc1 (stereo unspecified),0.64,-
CCOP(=O)(OCC)c1nc(-c2cccc3ccccc23)oc1N1CCC(C)CC1,-,-
CC(=O)N1c2ccccc2CC(N2CCCCC2)c2ccccc21 (stereo unspecified),0.76,-
O=C(COc1ccc2ccc(=O)oc2c1)c1ccc(-c2ccccc2)cc1,-,-
